Data reported in PubChem BioAssay AID651710 (Broad Institute, 2012).
Where “and” joins values, the source holds several entries; their conditions need not be identical. Equal entries are not always repeated. In all, about 360,000 compounds went through this assay and about 1,600 (0.44%) were called active.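 The calls were made as follows: active = every replicate showing at least 50% inhibition; inconclusive = mean inhibition at least 50% but not in every replicate; inactive = the rest.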 Many of the other results were omitted from the sample, so actives are more common in it than they were. Where a structure was tested more than once in an assay, its records may differ in their call.

Target: DNA repair protein RAD52 homolog (Homo sapiens) (UniProt P43351)
Sequence (P43351 whole entry, looked up): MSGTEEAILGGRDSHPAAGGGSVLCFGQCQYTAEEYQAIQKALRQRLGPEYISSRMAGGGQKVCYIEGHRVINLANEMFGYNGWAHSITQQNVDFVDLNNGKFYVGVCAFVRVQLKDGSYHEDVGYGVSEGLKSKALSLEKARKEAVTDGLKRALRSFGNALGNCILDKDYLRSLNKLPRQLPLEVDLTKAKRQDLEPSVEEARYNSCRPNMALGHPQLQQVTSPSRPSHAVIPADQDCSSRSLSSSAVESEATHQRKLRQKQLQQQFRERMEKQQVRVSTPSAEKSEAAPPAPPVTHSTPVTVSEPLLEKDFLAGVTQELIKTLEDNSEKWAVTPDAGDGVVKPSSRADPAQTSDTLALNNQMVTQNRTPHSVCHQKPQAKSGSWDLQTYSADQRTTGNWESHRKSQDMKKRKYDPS
Assay: blockers of RAD52 strand annealing activity – biochemical, FRET, single point, set 2, primary screen (AID 651710)
Conditions: recombinant RAD52 DNA annealing, FRET fluorescence; at 18.7 µM; stronger effect = higher value

SMILES | inhibition
COc1ccc(C#Cc2ccc3c(c2)[C@]2(C(=O)N3)[C@H](c3ccccc3OCCO)N3[C@H](c4ccccc4)[C@H](c4ccccc4)OC(=O)[C@H]3[C@@H]2C(=O)N2CCCCCCC2)cc1 | 55.6% (active)
COc1ccc(NC(=O)Nc2ccc3c(c2)[C@@H]2C[C@H](CC(=O)N4CCCCC4)O[C@H](CO)[C@@H]2O3)cc1 | -6.62% (inactive)
CCN(CC(=O)Nc1ccc(NC(C)=O)cc1)C(=O)C1CC(=O)N(Cc2ccc(C)cc2)C1 (stereo unspecified) | -6.68% (inactive)
C[C@H]1CN([C@@H](C)CO)C(=O)Cc2cc(NC(=O)Nc3ccc(F)cc3)ccc2O[C@@H]1CN(C)C(=O)NC1CCCCC1 | -2.6% (inactive)
Fc1ccc(-c2ccc(NCCN3CCOCC3)nn2)cc1 | -7.71% (inactive)
CC(=O)N(C)C[C@H]1[C@H](c2ccc(C3=CCCCC3)cc2)[C@H](CO)N1CC1CC1 | 17.9% (inactive)
CN(C)CC(=O)N1[C@H](CO)[C@@H](c2ccc(-c3cccc(C(=O)N(C)C)c3)cc2)[C@@H]1C#N | -31.9% (inactive)
CN(C)C(=O)C[C@H]1CC[C@H](NC(=O)NC2CCCC2)[C@@H](CO)O1 | -3.59% (inactive)
C[C@H](CO)N1C[C@H](C)[C@@H](CN(C)S(C)(=O)=O)OCCCC[C@H](C)Oc2ccc(NC(=O)Nc3ccc(C(F)(F)F)cc3)cc2C1=O | 9.95% (inactive)
COc1ccc(S(=O)(=O)N2CC[C@@H]3[C@@H](CO)Nc4ccc(C#Cc5cccnc5)cc4[C@@H]32)cc1 | 0.847% (inactive)
CC(=O)Nc1cc(-c2ccc(N3CCN(C)CC3)cc2)cn2c(-c3ccc(F)cc3)cnc12 | 18% (inactive)
CCCc1ccc(OCC(O)CN2CCN(C(=O)OCC)CC2)cc1 (stereo unspecified) | -8.19% (inactive)
Oc1ccc(N=Cc2sc3ccccc3c2Cl)cc1 | 55.8% (active)
O=C(/C=C/c1cn(-c2ccccc2)nc1-c1ccc2c(c1)OCCO2)NCCCN1CCOCC1 | 50.5% (active)
Cc1ccc2c(c1)C1CN(C)CCC1N2S(=O)(=O)c1ccc(Oc2ccc([N+](=O)[O-])cc2)cc1 (stereo unspecified) | 57.3% (active)
Cc1occc1C(=O)N/N=C/c1ccc(-c2cccc([N+](=O)[O-])c2)o1 | -14% (inactive)
Cc1onc(-c2ccccc2)c1C(=O)N=C(N)c1ccc(Cl)cc1 | -19.5% (inactive)
O=C(C[C@@H]1CC[C@@H]2[C@H](COC[C@@H](O)CN2S(=O)(=O)c2ccccc2)O1)NCC1CCCCC1 | 91% (active)
C[C@H](CO)N1C[C@H](C)[C@H](CN(C)Cc2ccc(-c3ccccc3)cc2)Oc2ccc(NC(=O)Nc3ccc(F)cc3)cc2CC1=O | -6.38% (inactive)
CCCNC(=O)N(C)C[C@@H]1Oc2ncc(C#CC(C)C)cc2C(=O)N([C@H](C)CO)C[C@H]1C | -2.25% (inactive)
CCCN(C)C[C@@H]1OCCCC[C@@H](C)Oc2ccc(NC(=O)Nc3ccc(C(F)(F)F)cc3)cc2C(=O)N([C@H](C)CO)C[C@H]1C | 61.7% (active)
O=C(Cc1ccccn1)N[C@@H]1CC[C@H](CCn2cc(-c3ccc(F)cc3)nn2)O[C@@H]1CO | -0.234% (inactive)
CCN(CC)CCC(c1cc(OC)c(OC)c(OC)c1)c1c(OC)cc(OC)c2c(-c3ccccc3)cc(=O)oc12 (stereo unspecified) | 46.3% (inactive)

SMILES | inhibition
CC(C)NC(=O)N1C[C@@H]2[C@H](c3ccccc31)[C@H](CO)N2C(=O)C1CCCC1 | 0.805% (inactive)
COc1cccc(CN2[C@H](CO)[C@@H]3c4ccccc4N(C(=O)c4ccncc4)C[C@@H]32)c1 | -8.72% (inactive)
CCC1Oc2ccccc2N(CC(=O)NCCCN2CCN(CC)CC2)C1=O (stereo unspecified) | -5.96% (inactive)
C=Cn1cc[n+](CC(=O)c2ccc(OC)c(OC)c2)c1 | 98% (active)
CCCNC(=O)[C@@H]1[C@@H](CO)[C@@H]2Cn3c(cccc3=O)[C@H]1N2C(=O)C1CC1 | -0.051% (inactive)
C[C@H]1CN([C@@H](C)CO)C(=O)c2cc(NC(=O)CCC(F)(F)F)ccc2O[C@H]1CN(C)Cc1ccc(C(=O)O)cc1 | -6.5% (inactive)
O=C1CN(S(=O)(=O)c2ccccc2)C[C@H]2[C@H](c3ccc(C4=CCCC4)cc3)[C@@H](CO)N12 | -19.1% (inactive)
CN(C)CCNC(=O)c1ccc(-c2cn3c(-c4ccc(Oc5ccccc5)cc4)cnc3cn2)cc1 | 85.7% (active)
O=C1O[C@@H](c2ccccc2)[C@@H](c2ccccc2)N2[C@@H](c3ccccc3OCCO)[C@]3(C(=O)Nc4ccc(C#CC5(O)CCCCCC5)cc43)[C@@H](C(=O)N3CCCCCCC3)[C@H]12 | 6.97% (inactive)
COc1ccccc1C(=O)N1O[C@]23C=C[C@]14C[C@@H](O)CC[C@]4(C)C2CC[C@]1(C)[C@@H]([C@H](C)/C=C/[C@H](C)C(C)C)CC[C@H]13 (stereo partly specified) | -15.6% (inactive)
Cc1ccc(-c2ccc3c(c2)O[C@H](CN(C)C)[C@@H](C)CN([C@@H](C)CO)S3(=O)=O)cc1 | 19.5% (inactive)
O=C(N[C@H]1CC[C@@H](CCNS(=O)(=O)c2ccccc2)O[C@@H]1CO)c1cnccn1 | -13.2% (inactive)
CO[C@@H]1CN(C)C(=O)c2cc(NC(=O)Nc3cc(F)ccc3F)ccc2OC[C@H](C)N(C)C[C@@H]1C | 22.6% (inactive)
CN(C)C(=O)c1cccc(-c2cnc3c(NC=O)cc(-c4ccc(C(=O)N5CCOCC5)cc4)cn23)c1 | -29% (inactive)
C[C@H]1CN([C@@H](C)CO)C(=O)CCCn2nncc2CO[C@@H]1CN(C)C(=O)Nc1ccc(N2CCN(C)CC2)cc1 | 60.1% (active) and 24.7% (inactive)
COc1ccc(-c2ccc([C@@H]3[C@@H](CO)N4CCCCN(C(=O)NC(C)C)C[C@H]34)cc2)cc1 | 0.301% (inactive)
O=C(NCCN1CCOCC1)c1ccc2c(c1)N(Cc1cccc(Cl)c1)C(=O)c1ccccc1S2(=O)=O | -15.4% (inactive)
COc1ccc(S(=O)(=O)N(C)CC(=O)N2CCCC2)cc1 | -9.04% (inactive)
COc1ccc(NC(=O)N(C)C[C@@H]2Oc3c(NS(=O)(=O)c4ccc(OC)cc4)cccc3C(=O)N([C@H](C)CO)C[C@@H]2C)cc1 | -3.75% (inactive)
C#Cc1cc(N2CCN(C(=O)c3ccoc3)CC2)n2nc(-c3cccc(Cl)c3)cc2n1 | 10.8% (inactive)
COc1ccc2c3c([nH]c2c1)[C@H](CO)N(C(=O)c1ccncc1)CC31CCN(C(=O)c2ccncc2)CC1 | 2.16% (inactive)
COc1ccc2c3c(n(C)c2c1)[C@@H](CO)NCC31CCN(CC2CCCC2)CC1 | 37.5% (inactive)
CCN(CC)CCNC(=O)c1ccc(NC(=O)c2cc(-c3ccncc3)nc3ccccc23)cc1 | 54.5% (active)
